In PubChem BioAssay AID1159580 (chemical genetic matrix, 2015):
“And” between values parts separate entries of the source, which are not always exact repeats. Equal entries are not always repeated. Among all 5,500 compounds or so, about 2,000 (36%) were called active. About 18% were inconclusive and are not listed. Cut-off read from the data, not from the text of the source: active = normalized growth mostly below about 0.91 (no sharp cut-off); inconclusive = no clear call, values can overlap the other calls; inactive = mostly above about 0.92. Some of the results follow.

Test: chemical genetic growth profiling, strain panel (AID 1159580);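 note: tested at 20 µM; growth read once vehicle control cultures reached saturation at 30 °C; 1 = growth at the plate median or of vehicle wells; lower values mean less growth of the strain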
Conditions: S. cerevisiae deletion strains, growth OD

Measured: normalized growth

COc1cc2c(cc1OC)[C@@H]1C(=O)c3ccc(OC)c(CC=C(C)C)c3O[C@@H]1CO2
inactive: locus YAL013W, strain DEP1, hits give low values 1.03 | locus YAL021C, strain ccr4, hits give low values 1.06 | locus YAL026C, strain drs2, hits give low values 1.04 | locus YAL030W, strain snc1, hits give low values 1.02 | locus YBL061C, strain skt5, hits give low values 1.02 | locus YBR009C, strain hhf1, hits give low values 1.01 | locus YBR021W, strain FUR4, hits give low values 1.03 | locus YBR023C, strain chs3, hits give low values 1.02 | locus YBR171W, strain sec66, hits give low values 1.05 | locus YBR229C, strain ROT2, hits give low values 1.02 | locus YBR231C, strain swc5, hits give low values 1.05 | locus YBR279W, strain paf1, hits give low values 1.01 | locus YCL011C, strain gbp2, hits give low values 1.02 | locus YCL016C, strain dcc1, hits give low values 1.02 | locus YCL029C, strain bik1, hits give low values 1.02 | locus YCL061C, strain MRC1, hits give low values 0.987 | locus YCL069W, strain vba3, hits give low values 1.03 | locus YCR088W, strain abp1, hits give low values 1.02 | locus YDL005C, strain med2, hits give low values 1.02 | locus YDL035C, strain GPR1, hits give low values 1.06 | locus YDL040C, strain nat1, hits give low values 1.02 | locus YDL074C, strain BRE1, hits give low values 1.05 | locus YDL101C, strain DUN1, hits give low values 1.01 | locus YDL185W, strain tfp1, hits give low values 1.02 | locus YDL192W, strain arf1, hits give low values 1.04 | locus YDR001C, strain nth1, hits give low values 1.02 | locus YDR069C, strain doa4, hits give low values 1.03 | locus YDR101C, strain arx1, hits give low values 1.03 | locus YDR137W, strain rgp1, hits give low values 0.892 | locus YDR159W, strain sac3, hits give low values 1.02 | locus YDR162C, strain NBP2, hits give low values 1.01 | locus YDR195W, strain ref2 1.06 | locus YDR297W, strain sur2, hits give low values 1.02 | locus YDR318W, strain mcm21, hits give low values 1.01 | locus YDR334W, strain swr1, hits give low values 1.02 | locus YDR335W, strain msn5, hits give low values 1.03 | locus YDR388W, hits give low values 1.02 | locus YDR392W, strain spt3, hits give low values 0.813 | locus YDR502C, strain sam2, hits give low values 1.01 | locus YEL003W, strain gim4, hits give low values 1.03 | locus YEL037C, strain rad23, hits give low values 1.01 | locus YEL061C, strain CIN8 (second series), hits give low values 1.03 | locus YEL061C, strain CIN8, hits give low values 1.04 | locus YER015W, strain faa2, hits give low values 1.04 | locus YER016W, strain bim1, hits give low values 1.03 | locus YER110C, hits give low values 1 | locus YER111C, strain swi4, hits give low values 1.02 | locus YER155C, strain BEM2 (second series), hits give low values 1.03 | locus YER155C, strain BEM2, hits give low values 0.993 | locus YER167W, strain BCK2, hits give low values 1.01 | locus YFR010W, strain ubp6, hits give low values 1.03 | locus YGL078C, strain dbp3, hits give low values 1.01 | locus YGL086W, strain mad1, hits give low values 0.999 | locus YGL167C, strain pmr1, hits give low values 1.03 | locus YGL173C, strain kem1, hits give low values 1.04 | locus YGL227W, strain vid30, hits give low values 1.03 | locus YGL240W, strain doc1, hits give low values 1.03 | locus YGL248W, strain PDE1, hits give low values 1.02 | locus YGL253W, strain hxk2, hits give low values 1.04 | locus YGR078C, strain PAC10, hits give low values 1.05 | locus YGR135W, strain pre9, hits give low values 1.02 | locus YGR252W, strain gcn5, hits give low values 0.994 | locus YHR013C, strain ard1, hits give low values 1.14 | locus YHR027C, strain rpn1, hits give low values 1.03 | locus YHR030C, strain SLT2, hits give low values 1.02 and 1.03 | locus YHR079C, strain IRE1 (second series), hits give low values 0.997 | locus YHR079C, strain IRE1, hits give low values 1.02 | locus YHR094C, strain hxt1, hits give low values 1.01 | locus YHR129C, strain ARP1, hits give low values 1.04 | locus YHR142W, strain chs7, hits give low values 1.01 | locus YHR200W, strain rpn10, hits give low values 1.01 | locus YIL066C, strain RNR3, hits give low values 1.01 | locus YIL073C, strain SPO22, hits give low values 1.1 | locus YIL125W, strain kgd1, hits give low values 0.995 | locus YIR030C, strain dcg1, hits give low values 0.998 | locus YJL092W, strain hpr5, hits give low values 1.03 | locus YJL095W, strain BCK1 (second series), hits give low values 1.02 | locus YJL095W, strain BCK1, hits give low values 1.04 and 1.05 | locus YJL115W, strain asf1, hits give low values 1.03 | locus YJL129C, strain trk1, hits give low values 0.953 | locus YJL134W, strain LCB3, hits give low values 1.02 | locus YJL154C, strain vps35, hits give low values 1.03 | locus YJL164C, strain tpk1, hits give low values 1 | locus YJL166W, strain qcr8, hits give low values 1.03 | locus YJL168C, strain set2, hits give low values 1 | locus YJL187C, strain SWE1 (second series), hits give low values 1 | locus YJL187C, strain SWE1, hits give low values 1.04 | locus YJR066W, strain TOR1, hits give low values 0.982 | locus YKL009W, strain mrt4, hits give low values 1.04 | locus YKL068W, hits give low values 0.999 | locus YKL085W, strain MDH1 (second series), hits give low values 0.999 | locus YKL085W, strain MDH1, hits give low values 0.999 | locus YKL160W, strain elf1, hits give low values 1.02 | locus YKL190W, strain CNB1, hits give low values 1.04 | locus YKR001C, strain vps1, hits give low values 0.934 | locus YKR026C, strain gcn3, hits give low values 1 | locus YKR091W, strain srl3, hits give low values 1.02 | locus YLL001W, strain dnm1, hits give low values 1.03 | locus YLL026W, hits give low values 1.03 | locus YLL041C, strain sdh2, hits give low values 1.02 | locus YLR027C, strain aat2, hits give low values 1.02 | locus YLR039C, strain RIC1, hits give low values 0.846 | locus YLR058C, strain SHM2, hits give low values 1 | locus YLR102C, strain apc9, hits give low values 1.01 | locus YLR113W, strain HOG1, hits give low values 0.988 | locus YLR221C, strain rsa3, hits give low values 1.01 | locus YLR258W, strain gsy2, hits give low values 1.03 | locus YLR262C, strain YPT6 (second series), hits give low values 0.91 | locus YLR268W, strain sec22, hits give low values 1.05 | locus YLR320W, strain mms22, hits give low values 1.02 | locus YLR330W, strain CHS5, hits give low values 1.01 | locus YLR342W, strain FKS1, hits give low values 1.02 | locus YLR357W, strain rsc2, hits give low values 1.02 | locus YLR370C, strain arc18, hits give low values 1.02 | locus YLR371W, strain rom2, hits give low values 1.04 | locus YLR384C, strain iki3, hits give low values 1.02 | locus YLR418C, strain cdc73, hits give low values 1.01 | locus YML016C, strain PPZ1, hits give low values 1.01 | locus YML032C, strain rad52, hits give low values 1 | locus YML120C, strain ndi1, hits give low values 1.01 | locus YML124C, strain tub3, hits give low values 1.01 | locus YMR058W, strain fet3, hits give low values 1.03 | locus YMR078C, strain ctf18, hits give low values 1.01 | locus YMR125W, strain sto1, hits give low values 1.03 | locus YMR129W, hits give low values 1.02 | locus YMR205C, strain PFK2, hits give low values 0.993 | locus YMR223W, strain ubp8, hits give low values 1.02 | locus YMR231W, strain pep5, hits give low values 1.02 | locus YMR263W, strain SAP30, hits give low values 1.03 | locus YMR307W, strain GAS1, hits give low values 1.08 | locus YNL067W, strain RPL9B, hits give low values 1.04 | locus YNL071W, strain lat1, hits give low values 1.01 | locus YNL153C, strain GIM3, hits give low values 1.04 | locus YNL183C, strain NPR1, hits give low values 0.974 | locus YNL209W, strain ssb2, hits give low values 1.03 | locus YNL233W, strain BNI4, hits give low values 0.984 | locus YNL248C, strain rpa49, hits give low values 1.05 | locus YNL250W, strain rad50, hits give low values 0.961 | locus YNL271C, strain bni1, hits give low values 1.01 | locus YNL298W, strain CLA4, hits give low values 1.01 | locus YNL307C, strain MCK1, hits give low values 0.999 | locus YNL322C, strain KRE1 (second series), hits give low values 1.01 | locus YNL322C, strain KRE1, hits give low values 1.02 | locus YNR049C, strain mso1, hits give low values 1.04 | locus YNR052C, strain pop2, hits give low values 1.03 | locus YOL012C, strain htz1 1.26 | locus YOL147C, strain pex11, hits give low values 1 | locus YOR001W, strain rrp6, hits give low values 1.04 | locus YOR061W, strain CKA2, hits give low values 1.02 | locus YOR069W, strain VPS5, hits give low values 1.01 | locus YOR070C, strain gyp1, hits give low values 1.02 | locus YOR080W, strain dia2, hits give low values 1.04 | locus YOR083W, strain WHI5, hits give low values 1.02 | locus YOR106W, strain vam3, hits give low values 1.05 | locus YOR136W, strain idh2, hits give low values 1.03 | locus YOR144C, strain elg1, hits give low values 1.01 | locus YOR184W, strain ser1, hits give low values 1.05 | locus YOR231W, strain MKK1, hits give low values 1.04 | locus YOR265W, strain rbl2, hits give low values 1.02 | locus YOR270C, strain vph1, hits give low values 1.06 | locus YOR290C, strain snf2, hits give low values 1 | locus YOR316C, strain cot1, hits give low values 0.992 | locus YPL051W, strain arl3, hits give low values 1.01 | locus YPL078C, strain atp4, hits give low values 1.03 | locus YPL106C, strain sse1, hits give low values 1.1 | locus YPL240C, strain hsp82, hits give low values 1.02 | locus YPL256C, strain CLN2, hits give low values 1.03 | locus YPR119W, strain clb2, hits give low values 1.01 | locus YPR141C, strain kar3, hits give low values 1 | locus YPR163C, strain tif3, hits give low values 0.997 | locus YPR167C, strain met16, hits give low values 1.01 | strain wtn01, hits give low values 1.01
